Data taken from publication PMC7819943, “Rice protein-binding microarrays: a tool to detect cis-acting elements near promoter regions in rice”.
Whole data set: some 68,000 sequences, median “fluorescence intensity (a.u.)” near 9,100, cut for the highest 2% near 16,000. The entries come from a sample that favours the highest values as a whole.

These sequences were tested against OsWRKY34 (Oryza sativa, UniProt Q0JBA9 1-250) (assay: protein-binding microarray (RPBM); PBS, 2% BSA, 51.3 ng/ul salmon testes DNA, 50 uM zinc acetate, 200 nM TF, 25 C, 1 h; high values mean tight binding). Conditions: protein: recombinant; tags: N-terminal polyhistidine and DsRed monomer fusion (pET32a); label: CyDye5-dUTP incorporated in the synthesized complementary strand; 3' TTTTT single-stranded linker to array surface; dsDNA, one strand shown.
Chain of OsWRKY34 (Q0JBA9 entry or part of it): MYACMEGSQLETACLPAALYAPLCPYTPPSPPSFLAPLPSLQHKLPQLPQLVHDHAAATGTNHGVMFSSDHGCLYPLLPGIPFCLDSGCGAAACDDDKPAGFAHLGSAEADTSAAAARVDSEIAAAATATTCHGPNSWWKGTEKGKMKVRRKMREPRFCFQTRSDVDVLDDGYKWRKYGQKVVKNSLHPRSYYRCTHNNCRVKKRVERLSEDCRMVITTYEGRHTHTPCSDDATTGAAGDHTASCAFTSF
In short: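 The binding signal is fluorescence intensity per array feature (arbitrary units). Readings came from an Axon 4000B scanner after a washed, 2% BSA-blocked, double-stranded custom Agilent array had been incubated for 1 h at 25 °C with 200 nM protein and 50 µM zinc acetate. The protein was a Ni–NTA-purified transcription factor fused N-terminally to polyhistidine and DsRed, expressed in E. coli BL21-CodonPlus.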

Row | Sequence | binding signal
1 | TAGCGTCGTTGACTTTTGAACACATTTTTATCATTTAAATCGGAGTCACCTAGTGCAG | 22400 fluorescence intensity (a.u.)
2 | CGCCTTCGCCTCCGGCCCCTTATATGGCGTGGCGGGGAGGCGGAGTCACCTAGTGCAG | 8930 fluorescence intensity (a.u.)
3 | ACTCACTGTTGCCTGTTGGTTTGTTGTCAGTAGCGCTAGGCGGAGTCACCTAGTGCAG | 8370 fluorescence intensity (a.u.)
4 | AGGTGTAATAGTATTTTGTTGTCTAATTGGTTTTGATTGTCGGAGTCACCTAGTGCAG | 11400 fluorescence intensity (a.u.)
5 | CGGGTTTGATTTGATTTGATTTTGATTTTGATTTGCTTCTCGGAGTCACCTAGTGCAG | 8190 fluorescence intensity (a.u.)
6 | AGCAGTTAACCCACCGTACAACAAAATCAATCAGTTTCTTCGGAGTCACCTAGTGCAG | 8270 fluorescence intensity (a.u.)
7 | TTGTTGGGTGCTGAATTGCTGATGTGGTGGGGTGACATGACGGAGTCACCTAGTGCAG | 12500 fluorescence intensity (a.u.)
8 | GCGTGTGTTCTTGTGCTGGATTGTGGAGTTCTTGATCCCTCGGAGTCACCTAGTGCAG | 10000 fluorescence intensity (a.u.)
9 | TTTTTCTTTTTATTGTCTTGTTCTCGTGCGTGTTGAAAAACGGAGTCACCTAGTGCAG | 20300 fluorescence intensity (a.u.)
10 | TAACTTCTCAACTTTTTCACCATCTAAACACAGTCTTCATCGGAGTCACCTAGTGCAG | 8400 fluorescence intensity (a.u.)
11 | GTCGTCCAATGGCATGCCTCGCCCTGATTTTTATCGGGCCCGGAGTCACCTAGTGCAG | 12700 fluorescence intensity (a.u.)
12 | TATGACGCCGTTGACTTATTGACTAACGTTTGACCATTCGCGGAGTCACCTAGTGCAG | 21500 fluorescence intensity (a.u.)
13 | CATCCGACCTCAACTCCTCTGTCCTCTACTACGCATCTCTCGGAGTCACCTAGTGCAG | 14100 fluorescence intensity (a.u.)
14 | AGAGGGGACTGGGGAGGGGAGGGGCGGCGCTCGCTGGCTTCGGAGTCACCTAGTGCAG | 17500 fluorescence intensity (a.u.)
15 | AAATTAAATTTAAAAATTTAAATTTTGACTTTTTCTTGACCGGAGTCACCTAGTGCAG | 8250 fluorescence intensity (a.u.)
16 | GTCCTATCGCGTAGCCCACACTCCACCCTATCGCGCCTTCCGGAGTCACCTAGTGCAG | 11500 fluorescence intensity (a.u.)
17 | CCGCCGGACTCTCAAAATCCCAAGTCTCAACTCGATCAGCCGGAGTCACCTAGTGCAG | 8170 fluorescence intensity (a.u.)
18 | TTCGTTAAATTATTTTTCTTTTTCGTTTTTTTTTTTTGTTCGGAGTCACCTAGTGCAG | 8930 fluorescence intensity (a.u.)
19 | GGGATGGGGAAGGTCAGAGCCAATATGATCTGGTAACTCTCGGAGTCACCTAGTGCAG | 9510 fluorescence intensity (a.u.)
20 | ACTTTTAAACCCATGTTTTACCATTCATCTTAATAAAAAACGGAGTCACCTAGTGCAG | 8840 fluorescence intensity (a.u.)
21 | CTGCTCTTTCTTCTCTCTGCATTCCATTTCATTACTGCCTCGGAGTCACCTAGTGCAG | 11000 fluorescence intensity (a.u.)

Row | Sequence | binding signal
22 | ATATATATATATATATATATACATACATATACACACACACCGGAGTCACCTAGTGCAG | 8050 fluorescence intensity (a.u.)
23 | AGCTCGTGTGGTGTATGTTGTTGTGTGCTGCTAGCTAGCTCGGAGTCACCTAGTGCAG | 10200 fluorescence intensity (a.u.)
24 | GTTTGATCCATTACAGCTCCACATATATTGTGAAATCATTCGGAGTCACCTAGTGCAG | 10500 fluorescence intensity (a.u.)
25 | CACGCGATGAAATCATCTGCGCATCCTGTACTTTCAATTTCGGAGTCACCTAGTGCAG | 8030 fluorescence intensity (a.u.)
26 | CTTCGTTCGTTGGATTCGCTCTCGCGCGCCGCCGCCGCCGCGGAGTCACCTAGTGCAG | 11200 fluorescence intensity (a.u.)
27 | ACCACTCACCTCATGATTTTCGTTGTATTCGTTCCAGTCCCGGAGTCACCTAGTGCAG | 20000 fluorescence intensity (a.u.)
28 | GGTTGGTTTCTTTCGTTGGATTGTTTCGAGCCAGGGTTTCCGGAGTCACCTAGTGCAG | 16900 fluorescence intensity (a.u.)
29 | CTGGGGTTAGTTCTATGGATATTTGCTACTCCTGTTGATACGGAGTCACCTAGTGCAG | 8220 fluorescence intensity (a.u.)
30 | ATCCATCTTCTTCTTCTTTCTTTCTTTTCTTCCTCTTCTTCGGAGTCACCTAGTGCAG | 10400 fluorescence intensity (a.u.)
31 | AATTAACATCACCAATCAGCAATCACCAACCTTGTCATCTCGGAGTCACCTAGTGCAG | 8970 fluorescence intensity (a.u.)
32 | ATTTTGCATGGGGCATGTGTGAAGTGTCCTACTAAATTTTCGGAGTCACCTAGTGCAG | 9350 fluorescence intensity (a.u.)
33 | AGGTGGAGGCGCCGGTGTGGGTGGTGGAGCGGGAGGAGGTCGGAGTCACCTAGTGCAG | 8610 fluorescence intensity (a.u.)
34 | CACTACTATCTGCCTCACCGTTAACCCTACCGAATAAATTCGGAGTCACCTAGTGCAG | 8880 fluorescence intensity (a.u.)
35 | CTGGTCAGTTGGTCTTGTGTTTTGGGCTTTTTCGGCCCGTCGGAGTCACCTAGTGCAG | 12200 fluorescence intensity (a.u.)
36 | CTCGTATAGTTAGCTTGGAGGACTGAGCTTTGTGGGTGGGCGGAGTCACCTAGTGCAG | 8880 fluorescence intensity (a.u.)
37 | CTCCTGCCTGGGTTTGGTTTGGTTTGGCTTTGCTTCTTCCCGGAGTCACCTAGTGCAG | 36800 fluorescence intensity (a.u.)
38 | TTTCTTAGCTATGTCCTAATTTATTACTGTGCATGTTTCTCGGAGTCACCTAGTGCAG | 10900 fluorescence intensity (a.u.)
39 | TTGGTGGGTGGCGCGGTGGCCGGACCTGGGGTGGTGGGCGCGGAGTCACCTAGTGCAG | 15900 fluorescence intensity (a.u.)
40 | TGGTCGGGTGTTTTTGTGATTGATGGTTTTGGTAGACGGGCGGAGTCACCTAGTGCAG | 11200 fluorescence intensity (a.u.)
41 | CTTTGCGTCTCCTCCCCTTTCTAATCCACTTTTTATTTTTCGGAGTCACCTAGTGCAG | 9730 fluorescence intensity (a.u.)
42 | AAACCCTCTCTCTCTCTCTCTCTCACACACACACGCAAACCGGAGTCACCTAGTGCAG | 10300 fluorescence intensity (a.u.)
